Screening data as filed in PubChem.
PKM2 inh: PKM2 (human) enzyme inhibition. purified PKM2, ATP generation, Kinase-Glo luminescence. Potency, µM (top dose mostly 57.5 µM), for inactives: top-dose activity change, negative = inhibition, hits mostly inhibitors. 260,000 tested, 0.058% active. AID 1634; further: potency means the concentration at half of the fitted maximal effect; nearly all actives have a fitted effect of over 60% in size
Target sequence (P14618 whole entry, looked up): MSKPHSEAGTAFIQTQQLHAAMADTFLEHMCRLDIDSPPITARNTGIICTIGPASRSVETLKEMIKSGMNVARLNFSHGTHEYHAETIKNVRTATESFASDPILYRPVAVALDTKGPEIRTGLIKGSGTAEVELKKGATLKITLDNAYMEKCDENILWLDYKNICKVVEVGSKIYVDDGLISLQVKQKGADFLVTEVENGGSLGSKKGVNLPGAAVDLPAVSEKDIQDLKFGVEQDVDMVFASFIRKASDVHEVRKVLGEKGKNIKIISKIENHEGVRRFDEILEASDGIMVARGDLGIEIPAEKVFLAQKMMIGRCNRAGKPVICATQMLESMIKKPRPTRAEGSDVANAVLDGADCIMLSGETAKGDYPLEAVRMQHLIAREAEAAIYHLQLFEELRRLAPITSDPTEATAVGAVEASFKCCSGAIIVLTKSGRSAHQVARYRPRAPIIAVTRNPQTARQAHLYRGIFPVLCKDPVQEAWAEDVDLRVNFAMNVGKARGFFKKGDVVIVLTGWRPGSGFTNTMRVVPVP
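Coupled luciferase luminescence (Kinase-Glo) detects ATP generated from 0.1 mM ADP and 0.5 mM PEP in imidazole buffer pH 7.2 with KCl, MgCl2; 1 h at room temperature. Enzyme at intermediate activity; normalized to uninhibited and no-enzyme controls.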
PKM2 inh CRC: dose-dependently blocks human pyruvate kinase M2 activity; shares compounds with PKM2 inh; purified hPK-M2, Kinase-Glo ATP luminescence, 1 h; Potency, µM (titrated, usually from 57.5 µM), inactives show at the highest dose activity change, negative = inhibition, most hits filed as inhibitors; 55 tested, 50% active
FLuc counter: counter-screen for pyruvate kinase M2 inhibitors: firefly luciferase inhibition | shares compounds with PKM2 inh | Kinase-Glo firefly luciferase, luminescence, 8 min | Potency, µM (doses to about 57.5 µM), for inactives: at the top dose activity, negative = inhibition, hits mostly inhibitors | 55 tested, 30% active | AID 2265
PKM2 inh LDH: confirmation of human pyruvate kinase M2 inhibitors, coupled readout. purified hPK-M2, LDH-coupled NADH fluorescence kinetic. Potency, µM (top dose mostly 57.5 µM), inactives show at the top dose activity change, negative = inhibition, hits mostly inhibitors. shares compounds with PKM2 inh. 55 tested, under 10 active
An asterisk follows results filed as active; [ ] = dose if it differs, or a comment. Many of the other results were omitted from the sample, so hits are more common in it than they were. The call rests on the fitted dose curve; in most records, active means well fitted curve in the direction sought with a large enough effect; inconclusive means small, poorly fitted or top-dose-only effect, or another doubt; inactive means no such curve, though single readings can be large; an effect the other way counts as inactive or inconclusive.

SMILES	PKM2 inh	others
COc1ccc(NC(=O)c2ccccn2)cc1	14µM*
O=C(Nc1ccc(NC(=S)NC(=O)c2cccs2)cc1)c1ccco1	108%
CCC(C)(C)n1nnnc1C(c1cc2cc(C)cc(C)c2[nH]c1=O)N1CCN(C(=O)c2ccco2)CC1 (configuration not stated)	75%
COC(=O)C1(S(=O)(=O)c2ccc(C)cc2)CCOCC1	3%
Cc1cc(C)c(S(=O)(=O)N(C)CC(=O)NCc2ccncc2)c(C)c1	56%
COc1ccc(C(=O)N=c2nc3ccccn3s2)cc1	7.9µM*	PKM2 inh CRC=13µM*;FLuc counter=5.2µM*;PKM2 inh LDH=-5%
N/C(=N\OC(=O)CCCN1C(=O)c2ccccc2C1=O)c1ccccn1	55%
O=C(c1ccco1)N1CCN(C(=O)c2cc(-c3ccccn3)nc3ccc(Cl)cc23)CC1	55%
O=C(Nc1cc(Cl)cc(Cl)c1)N1CCCN(Cc2ccccc2)CC1	60%
O=C(NCCN1CCN(c2ccccc2)CC1)Nc1cccc(Cl)c1	-3%
COc1ccc(N2C(=O)CC(Sc3nnc(-c4ccccc4F)n3C)C2=O)cc1 (configuration not stated)	50%
COc1c(O)c(O)cc2c1oc1c3cc(C)ccc3oc(=O)c21	46%
COc1ccc(N2Cc3ccccc3C2=O)cc1	14µM*
c1ccc2nc(-c3nc4ccccc4o3)ccc2c1	18µM*
NN1C(=O)/C(=C\c2ccco2)SC1=S	35%
COc1ccc2[nH]c(=O)c(-c3noc(-c4ccccc4)n3)cc2c1	109%
Cc1ccsc1/C=N/Nc1nc(=O)[nH]nc1C	14µM*
C=CCn1c(SCC(=O)NCCOC)nc2scc(-c3ccco3)c2c1=O	35%
Cc1[nH]n(-c2ccccc2)c(=S)c1C=Nc1ccc([N+](=O)[O-])cc1	11µM*
CC(=O)NS(=O)(=O)c1ccc2c(c1)C(=O)c1cc(S(=O)(=O)NC(C)=O)ccc1-2	30%
CC(=O)Nc1sc(N/N=C/c2ccccc2F)nc1-c1ccc(C)cc1	69%
COC(=O)c1cc(-c2ccc(C)o2)nc2ccccc12	56%
c1cc(-c2nnc(-c3ccncc3)o2)ccn1	72%
Cc1cccc(/C(N)=N/OC(=O)c2ccc3c(c2)OCO3)c1	11µM*
Nc1ccc2nc(Cc3ccccc3)[nH]c2c1	80%
SMILES	PKM2 inh	others
O=C(NCc1cccs1)c1cc2ccccc2o1	0%
O=C(Nc1cccc([N+](=O)[O-])c1)C12CC3CC(C1)CC(n1cnc([N+](=O)[O-])n1)(C3)C2	48%
O=C(CSc1cn(CCNC(=O)c2ccc3ccccc3c2)c2ccccc12)NCc1ccco1	43%
COCCNC(=O)C(c1ccc(Cl)cc1)N(C(=O)Cn1nnc2ccccc21)c1cccnc1 (configuration not stated)	77%
Cc1cccc(N2CCN(C(=O)c3cc4c(=O)n(C)c5ccccc5c4n3C)CC2C)c1 (configuration not stated)	37%
Clc1ccc(C2=NNC(=NCc3ccc4c(c3)OCO4)SC2)cc1	59%
Cc1ccc2nc(-c3ccccn3)[nH]c2c1	16µM*
COc1cc2c(cc1OC)N1C(=O)CC(OCC(=O)O)C3C4CC5(CCN5C(=O)C4=O)C2C31 (configuration not stated)	52%
C(=N\Nc1nc2ccccc2[nH]1)/c1ccccn1	14µM*
Cc1cc(C)n2nc(SCc3cc(=O)oc4ccc5ccccc5c34)nc2n1	94%
COc1ccc(S(=O)(=O)N2CCc3cc(OC)c(OC)cc3C2)cc1	91%
CCOc1ccc(-c2nnc(SCC(=O)Nc3cc(C)on3)o2)cc1	28%
N/C(=N\OC(=O)c1ccccc1)c1ccccn1	4µM*	PKM2 inh CRC=9.2µM*;FLuc counter=4.1µM*;PKM2 inh LDH=-9%
O=c1c2ccccc2nc(-c2ccco2)n1/N=C/c1ccccc1O	47%
Cc1ccc(-n2[nH]c(C)c(/C=N/n3c(C)nc4ccccc4c3=O)c2=O)cc1	13µM*
COc1ccccc1NS(=O)(=O)c1cc(NC(=O)c2[nH]c(C)c(C(C)=O)c2C)ccc1N1CCOCC1	71%
O=C(c1ccc2c(=O)n3c(nc2c1)CCCCC3)N1CCN(C(c2ccccc2)c2ccccc2)CC1	47%
COc1ccc(-n2c(=S)[nH]c3ncccc3c2=O)cc1	0%
CSc1ccc(S(=O)(=O)N2CCC(C(=O)NCc3ccccn3)CC2)cc1	35%
Cc1ccc(Cl)cc1NS(=O)(=O)c1ccc2oc(=O)ccc2c1	52%
COc1ccc(-c2nc3ccccc3[nH]2)cc1	13µM*
Cc1cccc(NC(=O)c2cc([N+](=O)[O-])ccc2NCC2CCCO2)n1 (configuration not stated)	47%
CCC(C)(C(=O)NC1CCCCC1)N(Cc1ccco1)C(=O)Cc1cccs1 (configuration not stated)	10%
CCCNc1nc(Cl)nc(NCc2cccnc2)n1	30%
Cc1ccc(S(=O)(=O)N2CCN(c3nc(C)c4c(c3C#N)CC(C)(C)OC4)CC2)cc1	33%
SMILES	PKM2 inh	others
CNC(=O)C1CCN(S(=O)(=O)c2c(C)noc2/C=C/c2cccc(OC)c2)CC1	33%
CCc1nc2ccccc2nc1N1CCN(S(=O)(=O)c2ccccc2)CC1	41%
CNS(=O)(=O)c1ccc(NCC2COc3ccccc3O2)c([N+](=O)[O-])c1 (configuration not stated)	43%
O=C(Cn1nnc(-c2ccc3c(c2)OCO3)n1)NCc1ccccc1	85%
COc1ccc2nc(C)cc(Nc3ccc(C)cc3)c2c1	-1%
CCN1CCN(S(=O)(=O)c2ccc(Cl)c(C(=O)NC(C)(C)C)c2)CC1	36%
O=C(OCCOc1cccc(Cl)c1)c1ccc2ncsc2c1	63%
CCOc1ccc(C(=O)O/N=C(\N)c2ccccn2)cc1	7.9µM*	PKM2 inh CRC=5.8µM*;FLuc counter=6.5µM*;PKM2 inh LDH=-10%
Cc1occc1C(=O)N/N=C/c1ccc(N(C)C)cc1	14µM*
COc1cc(C(=O)OCC(=O)Nc2cc(C)on2)c([N+](=O)[O-])cc1OC	34%
N/C(=N\OC(=O)c1ccc(Cl)cc1)c1ccccn1	7.1µM*
O=C(CCc1ccccc1)N1CCN(S(=O)(=O)c2cccs2)CC1	83%
Fc1ccc(-n2ncc3c(SCc4cccnc4)ncnc32)cc1	40%
COc1ccc([C@]23Cc4ccccc4C(O2)C2=C(CC(C)(C)CC2=O)O3)cc1	56%[11.5 µM]
CC(=O)N1[C@H](C)C=C[C@]1(Cc1ccccc1)C(=O)NCc1ccc(C)o1	52%
Cn1c(CSc2nnc(SCc3ccccc3)s2)nc2ccccc21	100%
COc1ccc(S(=O)(=O)NCc2c(-c3ccccc3)noc2C)c(OC)c1	78%
O=[N+]([O-])c1ccc(-n2nnnc2-c2ccccc2)cc1	31%
CCc1nnc(NS(=O)(=O)c2ccc(NC(=O)CCC(=O)O)cc2)s1	56%
COc1ccc(S(=O)(=O)Nc2ccc(S(=O)(=O)Nc3nccs3)cc2)cc1	96%
Nc1nc(-c2ccccc2)cn1N	78%
Cc1cc2[nH]c(=O)c(=O)[nH]c2cc1S(=O)(=O)Nc1ccccc1F	67%
CCNS(=O)(=O)c1ccc(NC(=O)c2ccc(Cn3cc([N+](=O)[O-])cn3)o2)cc1	97%
